# Test results as given in PubChem BioAssay (NCATS).
# Records with an inconclusive call do not appear. A call without a number means that no potency is given here. A number with no mark means an inactive call. Calls of active or inactive are those of the source. The call rests on the fitted dose curve.
# Experiments:
# [1] = Primary qHTS for Huh7 cytotoxicity: counterscreen for inhibitors of MERS-S pseudotyped particle cell entry (AID 1479147)
# [2] = Primary qHTS for inhibitors of MERS-S pseudo-typed particle cell entry (AID 1479149); further: nearly all actives have a fitted effect of over 60% in size; further: potency means the concentration at half of the fitted maximal effect
# [3] = Primary qHTS for Vero E6 cytotoxicity: counterscreen for inhibitors of SARS-S pseudo-typed particle cell entry (AID 1479150)
Compound,Potency [1],Potency [2],Potency [3],outcome [1],outcome [2],"activity change, negative = cytotoxicity [3]"
NCCCC[C@H](N[C@@H](CCc1ccccc1)C(=O)O)C(=O)N1CCC[C@H]1C(=O)O,inactive,inactive,inactive,–,–,–
CCCCCCCCCCOc1cc2c(=O)c(C(=O)OCC)c[nH]c2cc1OCC,–,–,–,inactive [at 5.34 µM],inactive [at 5.34 µM],1.57% [at 5.34 µM]
COc1c(N2C[C@@H]3CCCN[C@@H]3C2)c(F)cc2c(=O)c(C(=O)O)cn(C3CC3)c12,inactive,inactive,inactive,–,–,–
C[N+]1(C)[C@@H]2CC(OC(=O)[C@H](CO)c3ccccc3)C[C@H]1[C@@H]1O[C@@H]12 (some centres undefined),inactive,inactive,inactive,–,–,–
COc1ccc(C(=O)c2ccccc2O)c(O)c1,inactive,inactive,inactive,–,–,–
OCc1ccc(Cl)cc1Cl,inactive,inactive,inactive,–,–,–
CC(C)(C)NC[C@H](O)COc1cccc2c1CCCC2=O,inactive,inactive,inactive,–,–,–
CC(=O)Oc1cc(C(C)C)c(OCCN(C)C)cc1C,inactive,inactive,inactive,–,–,–
O=C(O)CN(CCN(CC(=O)O)CC(=O)O)CCN(CC(=O)O)CC(=O)O,inactive,inactive,inactive,–,–,–
CN1CCN2c3ncccc3Cc3ccccc3C2C1 (centres undefined),inactive,inactive,inactive,–,–,–
COc1ccc2c(c1)c(CC(=O)OC/C=C(\C)CC/C=C(\C)CCC=C(C)C)c(C)n2C(=O)c1ccc(Cl)cc1,inactive,inactive,inactive,–,–,–
CCCCC(CC)CNC(=O)CC(C)OC(=O)CCC(=O)O (centres undefined),inactive,inactive,inactive,–,–,–
CN(C)C(=O)Oc1ccc[n+](C)c1,inactive,inactive,inactive,–,–,–
CCCOC(=O)c1ccccc1,inactive,inactive,inactive,–,–,–
CCc1oc2ccccc2c1C(=O)c1cc(I)c(O)c(I)c1,inactive,inactive,inactive,–,–,–
CCOc1ccc(NS(=O)(=O)c2ccc(N)cc2)nn1,inactive,inactive,inactive,–,–,–
CCN1C(=O)NC(c2ccccc2)C1=O (centres undefined),inactive,inactive,inactive,–,–,–
Cc1c(N(C)CS(=O)(=O)O)c(=O)n(-c2ccccc2)n1C,inactive,inactive,inactive,–,–,–
NC1CCN(c2nc3c(cc2F)c(=O)c(C(=O)O)cn3-c2ccc(F)cc2F)C1 (centres undefined),inactive,inactive,inactive,–,–,–

Compound,Potency [1],Potency [2],Potency [3],outcome [1],outcome [2],"activity change, negative = cytotoxicity [3]"
C=CCN1CCc2nc(N)sc2CC1,inactive,inactive,inactive,–,–,–
CN1C(C(=O)Nc2ccccn2)=C(O)c2sccc2S1(=O)=O,inactive,inactive,inactive,–,–,–
CC(=O)Nc1ccc(S(=O)(=O)Nc2cc(C)on2)cc1,inactive,inactive,inactive,–,–,–
CC1(C)S[C@@H]2[C@H](NC(=O)C(c3ccccc3)S(=O)(=O)O)C(=O)N2[C@H]1C(=O)O (some centres undefined),inactive,inactive,inactive,–,–,–
CCOCCn1c(C2CCN(CCc3ccc(C(C)(C)C(=O)O)cc3)CC2)nc2ccccc21,inactive,inactive,inactive,–,–,–
Nc1nc(N)nc(-c2cc(Cl)ccc2Cl)n1,inactive,inactive,inactive,–,–,–
COC(=O)c1ccc(O)cc1,inactive,inactive,inactive,–,–,–
Cc1cc2nc3c(=O)[nH]c(=O)nc-3n(C[C@H](O)[C@H](O)[C@H](O)CO)c2cc1C,inactive,inactive,inactive,–,–,–
CCCCCCNC(=O)n1cc(F)c(=O)[nH]c1=O,inactive,5.01 µM (active),inactive,–,–,–
NCc1ccc(S(N)(=O)=O)cc1,inactive,inactive,inactive,–,–,–
CCCCCN(CCCOC)C(=O)C(CCC(=O)O)NC(=O)c1ccc(Cl)c(Cl)c1 (centres undefined),inactive,inactive,inactive,–,–,–
Cc1ccc(C(C)C)cc2c(C)ccc1-2,inactive,inactive,inactive,–,–,–
COC(=O)C1=C(C)NC(C)=C(C(=O)OCC(C)=O)C1c1ccccc1[N+](=O)[O-] (centres undefined),inactive,inactive,inactive,–,–,–
CCCNC(C)C(=O)Nc1c(C)csc1C(=O)OC (centres undefined),inactive,inactive,inactive,–,–,–
CO/N=C(/C(=O)N[C@@H]1C(=O)N2C(C(=O)[O-])=C(C[n+]3ccn4ncccc43)CS[C@H]12)c1nsc(N)n1,inactive,inactive,inactive,–,–,–
CC(C)(C)NCC(O)c1cc(O)cc(O)c1 (centres undefined),inactive,inactive,inactive,–,–,–
c1ccc2c(c1)CCCC2C1=NCCN1 (centres undefined),inactive,inactive,inactive,–,–,–
O=c1c(-c2ccc(O)cc2)coc2cc(O)cc(O)c12,inactive,inactive,inactive,–,–,–
COc1cc(C(=O)NS(=O)(=O)c2ccccc2C)ccc1Cc1cn(C)c2ccc(NC(=O)OC3CCCC3)cc12,inactive,inactive,inactive,–,–,–
